PubChem BioAssay (EPA / NIEHS)
Where “and” joins values, the source holds several entries; their conditions need not be identical. Identical values can stand only once. Records with an inconclusive call do not appear. Some compounds were tested as several samples or in several runs, with calls that do not always agree. Calls of active or inactive are those of the source. Rule for the calls, unless noted: active = hit-call score of the fitted dose curve at least 0.9, where 1 is the maximum; inactive = score below 0.9.

Key:
[1] = target: human Vitamin D Receptor (VDR), VDR (gene 7421) (UniProt P11473); assay: ATG_VDR_TRANS: Attagene TRANS-FACTORIAL HepG2 Assay for human Vitamin D Receptor (VDR) (AID 2283022; active = hit-call score of the fitted dose curve at least 0.9, where 1 is the maximum)
Outline: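 Multiplexed TRANS reporter in HepG2; 24 h treatment; reporter mRNA by RT-PCR plus capillary electrophoresis; upregulation scored relative to DMSO.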

[2] = BSK_3C_SRB: Viability Assessment in the BioMAP Diversity Plus: 3C Assay (AID 2283023); conditions: primary human endothelial cells (HUVEC);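 note: cells read 24 h after compound dosing; fitted both ways against DMSO so a hit may be signal rise or drop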
Outline: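 Overt cytotoxicity is gauged in parallel confluent HUVEC cultures by SRB total-protein staining at the time of biomarker measurement, 24 h after dosing. Gain or loss of signal is fitted versus DMSO.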

[3] = read-out: Matrix Metallopeptidase 1 (MMP1), MMP1 (gene 4312); assay: BSK_BE3C_MMP1: BioMAP Diversity Plus: BE3C Assay for Matrix Metallopeptidase 1 (MMP1) Biomarker Activity (AID 2283024); conditions: primary human bronchial epithelial cells; actives raise or lower the signal
Outline: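 ELISA measurement of MMP-1 after 24 h compound exposure of primary human bronchial epithelial cells. Changes in either direction fitted relative to DMSO; parallel SRB staining checked overt cytotoxicity.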

[4] = BSK_3C_Vis: BioMAP Diversity Plus: 3C Assay for Morphology Visualization (AID 2283025); conditions: primary human endothelial cells (HUVEC);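 note: fitted both ways so gain or loss versus DMSO counts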;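 for AC50: light microscopy image of cell morphology used as background control; cells imaged 24 h after dosing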
Outline: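 Light-microscopy visualization of HUVEC cultures at 24 h post-treatment, with DMSO as baseline for bidirectional fitting.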

[5] = read-out: Pselectin, SELP (gene 6403); assay: BSK_4H_Pselectin: BioMAP Diversity Plus: 4H Assay for Pselectin Biomarker Activity (AID 2283026); conditions: primary human endothelial cells (HUVEC); actives raise or lower the signal
Outline: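 ELISA of surface P-selectin on HUVEC, 24 h after dosing, with parallel SRB staining (0.1% after 10% TCA fixation, 560 nm) for overt cytotoxicity. Activity fitted in both directions relative to DMSO.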

[6] = BSK_4H_SRB: Viability Assessment in the BioMAP Diversity Plus: 4H Assay (AID 2283027); conditions: primary human endothelial cells (HUVEC);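 note: cells exposed to compound for 24 h before staining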;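 for AC50: curves fitted both ways versus DMSO so AC50 may be loss or gain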
Outline: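 HUVEC, 24 h post-dose; 10% TCA fix, 0.1% SRB stain, A560 nm. Total protein = overt cytotoxicity, parallel to biomarker read. Bidirectional fit vs DMSO baseline.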

[7] = read-out: Thrombomodulin, THBD (gene 7056); assay: BSK_3C_Thrombomodulin: BioMAP Diversity Plus: 3C Assay for Thrombomodulin Biomarker Activity (AID 2283029); conditions: primary human endothelial cells (HUVEC); actives raise or lower the signal
Outline: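 ELISA measurement of thrombomodulin on HUVEC surface 24 h after chemical dosing; activity fitted in both directions relative to DMSO vehicle.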

[8] = read-out: Urokinase-type plasminogen activator receptor (uPAR), PLAUR (gene 5329); assay: BSK_4H_uPAR: BioMAP Diversity Plus: 4H Assay for Urokinase-type plasminogen activator receptor (uPAR) Biomarker Activity (AID 2283030); conditions: primary human endothelial cells (HUVEC); actives raise or lower the signal
Outline: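 Endpoint derived via bidirectional curve fitting against DMSO baseline; readout was ELISA detection of uPAR on umbilical vein endothelial cells at 24 h post-treatment, with SRB-stained parallel cultures assessing cytotoxicity.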

[9] = read-out: Vascular endothelial growth factor receptor 2 (Homo sapiens) (UniProt P35968); assay: BSK_4H_VEGFRII: BioMAP Diversity Plus: 4H Assay for Vascular endothelial growth factor receptor 2 (VEGFR2) Biomarker Activity (AID 2283031); conditions: primary human endothelial cells (HUVEC); actives raise or lower the signal;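 for AC50: cell-surface VEGFR2 protein level quantified by ELISA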
Outline: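 In this multiplexed HUVEC system, biomarker ELISA was performed after 24 h chemical exposure. Parallel SRB staining (TCA fixation, 560 nm) tracked cytotoxicity; DMSO served as baseline.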

[10] = BSK_BE3C_SRB: Viability Assessment in the BioMAP Diversity Plus: BE3C Assay (AID 2283028); conditions: primary human bronchial epithelial cells;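 for AC50: fitted both ways so AC50 may mark signal gain or loss versus DMSO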
Outline: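 SRB total-protein staining (0.1%, after TCA fixation) of chemically dosed human bronchial epithelial primary cells at 24 h; DMSO serves as the negative control for bidirectional curve fitting.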

Measured: AC50

Chain of human Vitamin D Receptor (VDR), VDR (gene 7421) (P11473 whole entry, looked up): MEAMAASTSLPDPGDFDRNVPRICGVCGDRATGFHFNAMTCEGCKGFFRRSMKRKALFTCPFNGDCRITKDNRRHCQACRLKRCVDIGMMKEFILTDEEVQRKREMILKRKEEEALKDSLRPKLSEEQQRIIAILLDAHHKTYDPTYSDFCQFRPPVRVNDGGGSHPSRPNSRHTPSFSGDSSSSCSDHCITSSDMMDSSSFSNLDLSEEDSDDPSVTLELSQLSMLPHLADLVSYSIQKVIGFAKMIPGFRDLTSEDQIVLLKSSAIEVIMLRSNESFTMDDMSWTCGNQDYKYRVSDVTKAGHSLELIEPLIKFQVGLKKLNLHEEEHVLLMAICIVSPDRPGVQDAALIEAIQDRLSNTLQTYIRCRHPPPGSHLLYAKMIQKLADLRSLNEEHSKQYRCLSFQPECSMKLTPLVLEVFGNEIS

Cc1cc(C)nc(NC(=O)NS(=O)(=O)c2ccccc2C(=O)OC2COC2)n1
not listed: [10]
inactive: all other assays above

COP(=S)(OC)Oc1ccc([N+](=O)[O-])cc1
active: [2] 23 µM | [4] 14.4 µM | [6] 5.97 µM
not listed: [10]
inactive: all other assays above

O=[N+]([O-])/N=C1\NCCN1Cc1ccc(Cl)nc1
not listed: [10]
inactive: all other assays above

OCCOc1ccccc1
inactive: all assays above

O=C(O)CCCOc1ccc(Cl)cc1Cl
not listed: [10]
inactive: all other assays above

CC(C)(C)C(O)C(Oc1ccc(Cl)cc1)n1cncn1 (stereo not drawn)
inactive: all assays above

CCC(C)Nc1c([N+](=O)[O-])cc(C(C)(C)C)cc1[N+](=O)[O-] (stereo not drawn)
active: [2] 20.2 µM | [3] 11.1 µM | [4] 39 µM | [5] 20 µM | [6] 19.7 µM | [10] 14.7 µM | [9] 21 µM
inactive: [1] | [7] | [8]

CCS(=O)(=O)c1cccnc1S(=O)(=O)NC(=O)Nc1nc(OC)cc(OC)n1
not listed: [10]
inactive: all other assays above

COC(=O)c1ccccc1S(=O)(=O)NC(=O)Nc1nc(C)nc(OC)n1
not listed: [10]
inactive: all other assays above

CCN(CC)C(=O)SCc1ccc(Cl)cc1
not listed: [10]
inactive: all other assays above

CCOCN(C(=O)CCl)c1c(C)cccc1CC
active: [2] 18.2 µM | [4] 39 µM | [5] 11.4 µM
not listed: [10]
inactive: all other assays above

O=S(=O)(O)C(F)(F)C(F)(F)C(F)(F)C(F)(F)C(F)(F)C(F)(F)C(F)(F)C(F)(F)F
inactive: [1] | [2] | [3] | [4] | [5] | [6] | [7] | [8] | [9]
active: [2] 31.5 µM and 30.8 µM and 26.7 µM | [4] 37.7 µM and 13.7 µM | [5] 12.2 µM and 3.81 µM | [8] 463 nM and 14.2 µM

O=C(Nc1ccccc1)Nc1cnns1
not listed: [10]
inactive: all other assays above

O=C(O)COc1ccc(Cl)cc1Cl
inactive: all assays above

Clc1ccccc1-c1nnc(-c2ccccc2Cl)nn1
inactive: all assays above

CC[C@H](C)[C@H]1O[C@]2(C=C[C@@H]1C)C[C@@H]1C[C@@H](C/C=C(\C)[C@@H](O[C@H]3C[C@H](OC)[C@@H](O[C@H]4C[C@H](OC)[C@@H](O)[C@H](C)O4)[C@H](C)O3)[C@@H](C)/C=C/C=C3\CO[C@@H]4[C@H](O)C(C)=C[C@@H](C(=O)O1)[C@]34O)O2 (tested in a mixture with another compound)
active: [2] 5.58 µM | [3] 11.1 µM | [4] 3.78 µM | [5] 5.3 µM | [6] 8.22 µM | [7] 2.13 µM | [8] 8.93 µM | [9] 5.27 µM
inactive: [1]

O=S1OCC2C(CO1)C1(Cl)C(Cl)=C(Cl)C2(Cl)C1(Cl)Cl (stereo not drawn)
inactive: [1] | [7]
active: [2] 20 µM | [3] 36.6 µM | [4] 16.3 µM | [5] 27.3 µM | [6] 27.7 µM | [10] 20.9 µM | [8] 30.5 µM | [9] 34.8 µM
